Results published in PubChem BioAssay (NCI).
Compounds without any hit were thinned out: in the full panel of roughly 83,000, 20% have a hit.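 Values shown are percent growth following 48 h exposure of cells in 96-well plates to a single concentration of compound; below 10 was considered active.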 The source made the active and inactive calls.

Tested on: PC-3 prostate
Experiment: NCI-60 one-dose screen, 48 h (100 = growth as untreated, 0 = no growth, -100 = all killed)
Conditions: 10 µM

SMILES	growth
O=C(/C=C/c1ccc(Br)cc1)c1nc2ccccc2n1Cc1ccc(Br)cc1	18.7% (inactive)
COC(=O)CCn1c(-c2ccc(-n3cc(-c4ccc(O[C@H]5O[C@@H]6OC7(C)CC[C@H]8[C@H](C)CC[C@@H]([C@H]5C)[C@@]68OO7)cc4)nn3)cc2)nc2ccccc21	25.7% (inactive)
CC1=C(C=O)C2=C(C)C3(CC3)[C@@](C)(O)C(=O)C2=C1	26.1% (inactive)
N#C[Se]CC(=O)Nc1cccc(C(F)(F)F)c1	26.8% (inactive)
CCC[Se]C(=O)c1ccc(C(=O)[Se]CCC)s1	4.67% (active)
C[C@H]1[C@@H](CC(=O)N[C@@H](Cc2coc3ccccc23)B(O)O)O[C@@H]2OC3(C)CC[C@H]4[C@H](C)CC[C@@H]1[C@@]24OO3	-25.6% (active)
O=C(/C=C/c1ccco1)c1nc2ccccc2n1Cc1ccc(F)cc1	65.6% (inactive)
COC(=O)C[C@](O)(CCC(C)C)C(=O)O[C@H]1C(OC)=C[C@@]23CCCN2CCc2cc4c(cc2[C@@H]13)OCO4	-23.5% (active)
C[C@H]1[C@H](OC(=O)CCC(=O)N(CCCc2cn(-c3ccc(C#N)cc3)nn2)CCNc2ccnc3cc(Cl)ccc23)O[C@@H]2OC3(C)CC[C@H]4[C@H](C)CC[C@@H]1[C@@]24OO3	33.9% (inactive)

Tested on: SK-MEL-5 melanoma
Experiment: as above
Conditions: 10 µM

SMILES	growth
COc1cc2cc(C(=O)N3C[C@@H](CCl)c4c3cc(OC(=O)N3CCN(C)[C@@H]5CSSC[C@H]53)c3ccccc43)[nH]c2c(OC)c1OC	-100% (active)
O=C(/C=C/c1ccc(Cl)cc1)c1nc2ccccc2n1Cc1ccc(F)cc1	69% (inactive)
CCOP(=O)(CC(F)(F)C(F)(F)F)OCC	78.9% (inactive)
C[C@H]1[C@H](OC(=O)CCC(=O)N(CCCc2cn(-c3ccc([N+](=O)[O-])cc3)nn2)CCNc2ccnc3cc(Cl)ccc23)O[C@@H]2OC3(C)CC[C@H]4[C@H](C)CC[C@@H]1[C@@]24OO3	17.8% (inactive)
COc1cc2cc(C(=O)N3C[C@@H](CCl)c4c3cc(OC(=O)N3CCN(C)[C@@H]5CSSC[C@@H]53)c3ccccc43)[nH]c2c(OC)c1OC	-32.2% (active)
CC[C@]12C=CCN3CC[C@@]4(c5ccc(OC)cc5N(C)[C@H]4[C@@](O)(C(=O)OC)[C@@H]1OC(=O)CCC[P+](c1ccc(C)cc1)(c1ccc(C)cc1)c1ccc(C)cc1)[C@@H]32	-99.4% (active)
O=C(/C=C/c1ccc(F)cc1)c1nc2ccccc2n1Cc1ccc(F)cc1	21.1% (inactive)
O=C(/C=C/c1ccccc1)c1nc2ccccc2n1Cc1ccc(Br)cc1	-57% (active)
C=CC[Se]C(=O)c1cncc(C(=O)[Se]CC=C)c1	-36.3% (active)
O=C(/C=C/c1ccc(F)cc1)c1nc2ccccc2n1Cc1ccc(Br)cc1	-76.2% (active)
CC[C@]12C=CCN3CC[C@@]4(c5ccc(OC)cc5N(C)[C@H]4[C@@](O)(C(=O)OC)[C@@H]1OC(=O)CCCC[P+](c1ccc(C)cc1)(c1ccc(C)cc1)c1ccc(C)cc1)[C@@H]32	-98.5% (active)
CC1=C(CCC=NNC(N)=O)C2=C(C)C3(CC3)[C@@](C)(O)C(=O)C2=C1	-100% (active)
Cc1ccc2[nH]c(=S)n(-c3ccc(F)cc3)c(=O)c2c1	98.3% (inactive)
C#CC[Se]C(=O)c1ccc2n[se]nc2c1	83.2% (inactive)
CC1=C(COCCOC(=O)c2ccc(S(=O)(=O)F)cc2)C2=C(C)C3(CC3)[C@@](C)(O)C(=O)C2=C1	-92.1% (active)
O=C(/C=C/c1ccc(Br)cc1)c1nc2ccccc2n1Cc1ccc(Br)cc1	1.54% (active)
COC(=O)CCn1c(-c2ccc(-n3cc(-c4ccc(O[C@H]5O[C@@H]6OC7(C)CC[C@H]8[C@H](C)CC[C@@H]([C@H]5C)[C@@]68OO7)cc4)nn3)cc2)nc2ccccc21	1.38% (active)
CC1=C(C=O)C2=C(C)C3(CC3)[C@@](C)(O)C(=O)C2=C1	-91.5% (active)
CCC[Se]C(=O)c1ccc(C(=O)[Se]CCC)s1	-76.3% (active)
COC(=O)C[C@](O)(CCC(C)C)C(=O)O[C@H]1C(OC)=C[C@@]23CCCN2CCc2cc4c(cc2[C@@H]13)OCO4	-70.4% (active)

Tested on: UACC-62 melanoma
Experiment: as above
Conditions: 10 µM

SMILES	growth
COc1cc2cc(C(=O)N3C[C@@H](CCl)c4c3cc(OC(=O)N3CCN(C)[C@@H]5CSSC[C@H]53)c3ccccc43)[nH]c2c(OC)c1OC	-92.9% (active)
CC1=C(CCC=O)C2=C(C)C3(CC3)[C@@](C)(O)C(=O)C2=C1	-96.5% (active)
COC(=O)C[C@](O)(CCC(C)C)C(=O)O[C@@H]1C(OC)=C[C@]23CCCN2CCc2cc4c(cc2[C@H]13)OCO4	-92.5% (active)
O=C(/C=C/c1ccc(Cl)cc1)c1nc2ccccc2n1Cc1ccc(F)cc1	23.5% (inactive)
CC[C@]12C=CCN3CC[C@@]4(c5ccc(OC)cc5N(C)[C@H]4[C@@](O)(C(=O)OC)[C@@H]1OC(=O)CCC[P+](C1CCCCC1)(C1CCCCC1)C1CCCCC1)[C@@H]32	-97.3% (active)
CC1=C2C(=C[C@@](C)(COP(=O)(Oc3ccccc3)Oc3ccccc3)[C@@H]2O)C(=O)[C@@](C)(O)C12CC2	-87.7% (active)
CC(=O)Oc1ccccc1C(=O)NC([Se])=NC1CCCCC1	-57.5% (active)
CCOP(=O)(CC(F)(F)C(F)(F)F)OCC	44.7% (inactive)
CC(C)C[C@H](NC(=O)CNC(=O)C[C@H]1O[C@@H]2OC3(C)CC[C@H]4[C@H](C)CC[C@@H]([C@H]1C)[C@@]24OO3)B(O)O	-86.6% (active)
C[C@H]1[C@@H](Oc2ccc(-c3cn(-c4ccnc5cc(Cl)ccc45)nn3)cc2)O[C@@H]2OC3(C)CC[C@H]4[C@H](C)CC[C@@H]1[C@@]24OO3	21.2% (inactive)
C[C@H]1[C@H](OC(=O)CCC(=O)N(CCCc2cn(-c3ccc([N+](=O)[O-])cc3)nn2)CCNc2ccnc3cc(Cl)ccc23)O[C@@H]2OC3(C)CC[C@H]4[C@H](C)CC[C@@H]1[C@@]24OO3	39% (inactive)
COc1cc2cc(C(=O)N3C[C@@H](CCl)c4c3cc(OC(=O)N3CCN(C)[C@@H]5CSSC[C@@H]53)c3ccccc43)[nH]c2c(OC)c1OC	-91.4% (active)
COc1cc2cc(C(=O)N3C[C@@H](CCl)c4c3cc(OC(=O)N3CCN(C(=O)CCC(=O)N5CCN(C)CC5)[C@@H]5CSSC[C@@H]53)c3ccccc43)[nH]c2c(OC)c1OC	-64% (active)
COC(=O)c1ccc(-n2cc(CCCN(CCNc3ccnc4cc(Cl)ccc34)C(=O)CCC(=O)O[C@@H]3O[C@@H]4OC5(C)CC[C@H]6[C@H](C)CC[C@@H]([C@H]3C)[C@@]46OO5)nn2)cc1	36.8% (inactive)
O=C([Se]C1C=CCCC1)c1ccc(C(=O)[Se]C2C=CCCC2)s1 (stereo not drawn)	-89.2% (active)
O=C(/C=C/c1cccc(Br)c1)c1nc2ccccc2n1Cc1ccc(F)cc1	22.4% (inactive)
CC[C@]12C=CCN3CC[C@@]4(c5ccc(OC)cc5N(C)[C@H]4[C@@](O)(C(=O)OC)[C@@H]1OC(=O)CCC[P+](c1ccc(C)cc1)(c1ccc(C)cc1)c1ccc(C)cc1)[C@@H]32	-96.8% (active)
O=C(NC([Se])=NC1CCCCC1)c1ccccc1	9.12% (active)
O=C(/C=C/c1ccc(F)cc1)c1nc2ccccc2n1Cc1ccc(F)cc1	-41.7% (active)
O=C(/C=C/c1ccccc1)c1nc2ccccc2n1Cc1ccc(Br)cc1	-94.2% (active)

SMILES	growth
C=CC[Se]C(=O)c1cncc(C(=O)[Se]CC=C)c1	-62.3% (active)
COc1ccc(OC)c(/C=C/C(=O)c2nc3ccccc3n2Cc2ccc(F)cc2)c1	-57.6% (active)
O=C(/C=C/c1ccc(F)cc1)c1nc2ccccc2n1Cc1ccc(Br)cc1	-84% (active)
CC[C@]12C=CCN3CC[C@@]4(c5ccc(OC)cc5N(C)[C@H]4[C@@](O)(C(=O)OC)[C@@H]1OC(=O)CCCC[P+](c1ccc(C)cc1)(c1ccc(C)cc1)c1ccc(C)cc1)[C@@H]32	-97.4% (active)
CC(C)N=C([Se])NC(=O)c1cccs1	27.5% (inactive)
CC1=C(CCC=NNC(N)=O)C2=C(C)C3(CC3)[C@@](C)(O)C(=O)C2=C1	-88.1% (active)
Cc1ccc2[nH]c(=S)n(-c3ccc(F)cc3)c(=O)c2c1	90.7% (inactive)
C#CC[Se]C(=O)c1ccc2n[se]nc2c1	51.4% (inactive)
CC1=C(COCCOC(=O)c2ccc(S(=O)(=O)F)cc2)C2=C(C)C3(CC3)[C@@](C)(O)C(=O)C2=C1	-88.5% (active)
CC12CCC3(CCC(=O)NCCCNc4ccnc5cc(Cl)ccc45)[C@@](C)(OO[C@]3(C)O1)O2	11.1% (inactive)
O=C(/C=C/c1ccc(Br)cc1)c1nc2ccccc2n1Cc1ccc(Br)cc1	-66.5% (active)
COC(=O)CCn1c(-c2ccc(-n3cc(-c4ccc(O[C@H]5O[C@@H]6OC7(C)CC[C@H]8[C@H](C)CC[C@@H]([C@H]5C)[C@@]68OO7)cc4)nn3)cc2)nc2ccccc21	10.8% (inactive)
CC1=C(C=O)C2=C(C)C3(CC3)[C@@](C)(O)C(=O)C2=C1	49.3% (inactive)
N#C[Se]CC(=O)Nc1cccc(C(F)(F)F)c1	-77.4% (active)
CCC[Se]C(=O)c1ccc(C(=O)[Se]CCC)s1	-64.9% (active)
C[C@H]1[C@@H](CC(=O)N[C@@H](Cc2coc3ccccc23)B(O)O)O[C@@H]2OC3(C)CC[C@H]4[C@H](C)CC[C@@H]1[C@@]24OO3	-90.8% (active)
O=C(/C=C/c1ccco1)c1nc2ccccc2n1Cc1ccc(F)cc1	45.4% (inactive)
COC(=O)C[C@](O)(CCC(C)C)C(=O)O[C@H]1C(OC)=C[C@@]23CCCN2CCc2cc4c(cc2[C@@H]13)OCO4	-25.2% (active)
C[C@H]1[C@H](OC(=O)CCC(=O)N(CCCc2cn(-c3ccc(C#N)cc3)nn2)CCNc2ccnc3cc(Cl)ccc23)O[C@@H]2OC3(C)CC[C@H]4[C@H](C)CC[C@@H]1[C@@]24OO3	43.3% (inactive)
